CYP2C19 inhib: inhibitors of human CYP2C19 | CYP2C19 Supersomes, luciferin-H EGE luminescence, 30 min | 96,000 compounds, 21% hits | inhibition, % at 5 µM;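 active = CYP2C19 inhibition above a set limit at 5 µM in the primary screen, cut at about 50% in these data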;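 also: plate controls were negative control wells for no effect and 2.5 mM tranylcypromine positive control for full effect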
CYP2C9 activ: increases human cytochrome P450 2C9 activity | P11712 | recombinant CYP2C9, luciferin-H conversion, luminescence; stronger effect = higher value; factor 1 = untreated enzyme, 0 = blocked | activation factor at 5 µM | 96,000 compounds, 1.4% hits | AID 1024;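 active = activation factor of 2 or more for CYP2C9 at a 5 µM dose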;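 also: 0 = sulfaphenazole-blocked wells and 1 = vehicle-only wells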
Target sequence (P11712 whole entry, looked up): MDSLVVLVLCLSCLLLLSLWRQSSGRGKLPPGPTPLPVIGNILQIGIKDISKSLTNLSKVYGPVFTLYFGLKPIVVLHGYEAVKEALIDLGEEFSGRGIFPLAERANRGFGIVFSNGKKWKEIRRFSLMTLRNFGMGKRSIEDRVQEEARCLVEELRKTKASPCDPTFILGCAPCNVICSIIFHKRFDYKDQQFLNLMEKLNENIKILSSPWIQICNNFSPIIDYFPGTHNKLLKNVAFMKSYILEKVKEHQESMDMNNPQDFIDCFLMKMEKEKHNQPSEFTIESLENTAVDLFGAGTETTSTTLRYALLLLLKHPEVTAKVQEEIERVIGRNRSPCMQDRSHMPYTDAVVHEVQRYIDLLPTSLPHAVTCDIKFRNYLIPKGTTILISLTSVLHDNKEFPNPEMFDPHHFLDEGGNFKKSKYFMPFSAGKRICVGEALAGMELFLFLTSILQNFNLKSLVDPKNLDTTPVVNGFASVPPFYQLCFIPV
Pyk2 oligo antag: blocks oligomerization of human Pyk2 in cells; AID 1347419; 99,000 compounds, 0.83% hits; z-score (the deposit names both 25 µM and 10 µM); Q14289; Q293 cells, Pyk2 FERM NanoBiT luminescence; stronger effect = lower value;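 active = Z-score of -3 or lower, scaled per plate to the spread of control and sample wells; inactive = z-score above -3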;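 also: negative z-score means lost luminescence so less FERM oligomerization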
CYP2C19 activ: increases human CYP2C19 enzyme activity; 96,000 tested, under 10 active; activation factor at 5 µM; recombinant CYP2C19, luciferin-H EGE luminescence; stronger effect = higher value; 0 = fully inhibited enzyme, 1 = untreated enzyme; AID 1025;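 active = activation factor of at least 2 at 5 µM in the primary screen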;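 also: 0 = wells with 2.5 mM tranylcypromine and 1 = vehicle-only wells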
CYP2C9 inhib: blocks human cytochrome P450 2C9; P11712; CYP2C9 Supersomes, luciferin-H conversion, luminescence; inhibition, % at 5 µM; 96,000 compounds, 20% hits;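 active = blocking of liver enzyme CYP2C9 beyond about 50% at 5 µM, limit read from the data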
* marks the source's active call; other numbers are inactive results; . = not tested or not shown. Shown are actives, neighbours in structure and some others; about 28% of the full set was active somewhere.

SMILES	CYP2C19 inhib	CYP2C9 activ	Pyk2 oligo antag	CYP2C19 activ	CYP2C9 inhib
CCCCCCn1c(SCC(=O)Nc2cc(C)on2)nc2ccccc2c1=O	47	0.3	0.46	0.5	71*
O=C(Cn1cnc2ccccc21)NC(c1ccccc1)c1ccccc1	4	0.9	-0.17	1	5
O=C(Nc1cnc2ccccc2c1)c1ccncc1	86*	0.3	.	0.1	70*
O=C(COC(=O)c1ccc(S(=O)(=O)NCc2ccco2)cc1)NCCC1=CCCCC1	-22	1	0.26	1.2	-3
O=C(CSc1ccc(Cl)cc1)Nc1ccc(NC(=O)c2ccco2)cc1	16	0.9	1.2	0.8	12
CCCCc1nnc(NC(=O)CSc2nc(=O)cc(N)n2-c2cccc(C)c2)s1	-14	1.1	-1.2	1.1	-11
COc1ccc(-c2cc(C#N)nc(N3CCNCC3)n2)cc1	-6	1	0.78	1.1	3
CCC(=O)N1c2ccccc2NC2=C(C(=O)CCC2)C1c1ccc(N(C)C)cc1 (stereo not drawn)	-5	1	-0.63	1.1	-2
COc1cccc(-c2cc(C(=O)NC3CCCC3)no2)c1	80*	1.9	-0.46	0.2	-92
CCNS(=O)(=O)c1ccc2c(c1)n(C)c(=O)n2C	3	1	-0.35	1	-5
CC(=O)N1CCN(C(=S)c2ccc(N(C)C)cc2)CC1	16	0.9	0.28	0.8	8
CC(C)C(=O)N1CCC(CN=CC2=C(O)CC(C)(C)CC2=O)CC1	.	.	0.24	.	.
COC(=O)c1ccc(N2CCC(c3cc(-c4ccc(OC)cc4)n[nH]3)CC2)c([N+](=O)[O-])c1	48	0.5	-1.6	0.5	49
O=C(CSc1nccn1-c1ccccc1)c1ccc(Cl)cc1	74*	0.6	0.08	0.3	36
COc1cc(NS(=O)(=O)c2ccc(NC(=O)COc3ccccc3C)cc2)nc(OC)n1	20	0.1	-0.42	0.8	91*
CCc1nnc(NC(=O)CSc2nnc(C)n2CC2CCCO2)s1 (stereo not drawn)	-19	1.1	-0.08	1.2	-8
O=C1CCc2cc(S(=O)(=O)NCCC(=O)N3CCN(c4cccc(Cl)c4)CC3)ccc2N1	.	.	1.4	.	.
CCOc1ccc(-c2cc(N)n(S(=O)(=O)c3ccc(OC)c(OC)c3)n2)cc1	40	0.7	.	0.6	34
CC1=C(C(=O)OC(C)C)C(c2coc3ccccc3c2=O)C2=C(CCCC2=O)N1 (stereo not drawn)	46	0.4	0.15	0.5	62*
O=C1NC(=O)C(c2cn(-c3ccccc3)nc2-c2ccc(F)cc2)N1 (stereo not drawn)	21	0.1	-1.2	0.8	94*
COc1ccccc1NC(=O)N1CCc2[nH]c3ccc(F)cc3c2C1	67*	1.3	-0.51	0.3	-30
CC(C)(C)NC(=S)NCc1cccnc1	9	1	-0.3	0.9	1
COc1ccc(CC(NC(C)=O)C(=O)NC2CCN(C(=O)Nc3ccc(Cl)cc3)CC2)cc1OC (stereo not drawn)	5	0.9	1.2	0.9	10
Cc1cc(-c2ccccc2)n(-c2ccc(C(=O)N3CCN(c4ncccn4)CC3)cc2)n1	24	0.4	-0.18	0.8	61*
COc1ccc(NC(=O)C2CCN(S(=O)(=O)c3ccc(C)cc3)CC2)cc1OC	6	1.1	0.11	0.9	-11
SMILES	CYP2C19 inhib	CYP2C9 activ	Pyk2 oligo antag	CYP2C19 activ	CYP2C9 inhib
CCCCOCCCNC(=O)Cc1ccccc1OC	73*	1	1.3	0.3	-1
O=C(Cn1nc(-c2ccccc2)ccc1=O)NCCN1CCN(Cc2ccccc2)CC1	84*	0.9	-0.05	0.2	8
COc1ccc(N2C(=O)CCC(C(C)=O)=C2C)cc1	24	0.9	-0.15	0.8	8
Cc1cccc(OCc2nnc(SCC(=O)c3cccs3)n2C)c1C	78*	0.5	-0.54	0.2	53*
O=C(Cn1c(=O)n(-c2ccccc2)c(=O)n1CC(=O)N1CCCCC1)N1CCCCC1	2	1	0.33	1	4
CCOC(=O)c1[nH]c2ccc(OCC)cc2c1NC(=O)CN1CCN(c2ccccc2)CC1	11	0.9	-0.59	0.9	6
CCC1=NNc2cccc3c(OC)ccc1c23	28	0.8	.	0.7	18
CCOC(=O)CC(/C(C)=N\O)c1ccccc1 (stereo not drawn)	51*	1	0.42	0.5	-4
CC(=O)CC1(O)C(=O)N(Cc2ccccc2)c2ccccc21 (stereo not drawn)	36	0.9	0.28	0.6	13
CCOC(=O)c1c(C)[nH]c(C(=O)OC/C(O)=C(\C#N)c2nc3ccccc3[nH]2)c1C	58*	0.2	-1.2	0.4	81*
COc1ccc(NC(=O)/C=C/C(=O)O)cc1Cl	-13	1.1	-0.06	1.1	-6
COC(=O)c1nn(-c2ccccc2)c(Sc2ccc(Cl)cc2)c1/C=N/O	37	0.5	-1.9	0.6	55*
Oc1ccc(Nc2nc3ccccc3nc2Nc2ccc(O)cc2)cc1	99*	0	-4.4*	0	99*
Cn1c(C(=O)N2CCc3ccccc3C2)cc2c(=O)n3ccccc3nc21	66*	0.5	-0.93	0.3	49
O=C(CC1Oc2ccccc2NC1=O)NC1CCCC1 (stereo not drawn)	34	2.4*	.	0.7	-138
O=C(CN(Cc1ccc2c(c1)OCO2)C(=O)c1cnsn1)NC1CCCC1	88*	0.7	0.93	0.1	27
Cc1cc2nnc(SC(C)C)n2c2ccccc12	.	.	-1.3	.	.
CN1CCN(c2ccccc2NC(=O)c2ccc(-c3ccccc3)cc2)CC1	94*	0.3	-0.42	0.1	70*
Cc1ccccc1S(=O)(=O)Oc1ccccc1C(=O)Oc1ccccc1	42	0.5	-0.82	0.6	50*
COc1ccc(C2C(C(=O)N3CCN(c4ccccc4)CC3)c3ccccc3C(=O)N2C)cc1 (stereo not drawn)	.	.	-0.66	.	.
C=CCOc1c(CNc2nccs2)cccc1OCC	98*	0.3	-0.04	0	72*
O=C1OC2CCC1(c1ccccc1)C2 (stereo not drawn)	.	.	0.6	.	.
COc1ccc(S(=O)(=O)N(C)c2ccc(C(=O)N3CCOCC3)cc2)cc1	8	0.9	0.28	0.9	8
Cc1c(NC(=O)c2ccc3c(c2)OCO3)c(=O)n(-c2ccccc2)n1C	-4	1.1	1.7	1	-7
COC(=O)C(C)N1C(=O)S/C(=C/c2cc(C)n(-c3ccccn3)c2C)C1=O (stereo not drawn)	12	0.8	0.05	0.9	15
SMILES	CYP2C19 inhib	CYP2C9 activ	Pyk2 oligo antag	CYP2C19 activ	CYP2C9 inhib
O=S(=O)(c1ccc2c(c1)OCCO2)N1CCC(n2nnc3cc(C(F)(F)F)ccc32)CC1	94*	1.5	-0.02	0.1	-52
COCc1cc(C)nc(NCCc2ccccc2)c1C#N	52*	1	-0.41	0.5	4
CCOC(=O)c1c(C)[nH]c(C(=O)OCC(=O)Nc2cc(C)c(Cl)cc2OC)c1C	6	0.9	0.82	0.9	12
Cc1onc(-c2ccccc2)c1C(=O)N1CCN(C/C=C/c2ccccc2)CC1	5	0.9	.	1	14
CC(=O)N(CCN(C(C)=O)c1ccccc1)c1ccccc1	73*	1.2	0.35	0.3	-21
O=S(=O)(Nc1ccc(N2CCCCC2)cc1)c1cccs1	98*	0	-0.76	0	100*
COc1cccc(NC(=O)Cc2cn(C)c3ccccc23)c1	33	3.8*	-0.18	0.7	-281

Screens from PubChem BioAssay.
